Screening results: PubChem BioAssay, The Scripps Research Institute Molecular Screening Center
An excerpt weighted towards active compounds, which were near 1.1% of everything screened.
LRH-1 inv ag – NR5A2 inverse agonism in reporter assay. O00482. HEK293T StAR-luciferase reporter, LRH-1 transfected, 24 h. inhibition, % at 3.6 µM. 360,000 compounds, 0.13% hits. AID 602396;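 active = inhibition above the mean inhibition of all tested compounds plus 3 SD, cut at about 73% in these data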
GalR3 antag – antagonists of human GalR3 | AID 651719 | inhibition, % at 3 µM | HEK293 GalR3-CNG cAMP membrane potential fluorescence; galR3 body fused to GalR1 C-terminus | 360,000 compounds, 0.44% hits;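 active = inhibition above the screen-wide average plus 3 SD, cut at about 13% in these data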;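 note: forskolin and galanin both at EC90 stimulate the cells; cAMP rise reported by CNG channel membrane potential dye signal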
COUP-TFII inh – NR2F2 (human) inhibition, primary screen; P24468; HEK293T NGFI-A luciferase reporter, luminescence; inhibition, % at 8.6 µM; 370,000 compounds, 0.7% hits; AID 686940;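 active = inhibition above a per-plate cutoff, mean inhibition of test wells between control levels plus 3 SD, cut at about 38% in these data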;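 note: cells cotransfected with COUP-TFII expression vector driving the NGFI-A reporter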
Target sequence (P24468 whole entry, looked up): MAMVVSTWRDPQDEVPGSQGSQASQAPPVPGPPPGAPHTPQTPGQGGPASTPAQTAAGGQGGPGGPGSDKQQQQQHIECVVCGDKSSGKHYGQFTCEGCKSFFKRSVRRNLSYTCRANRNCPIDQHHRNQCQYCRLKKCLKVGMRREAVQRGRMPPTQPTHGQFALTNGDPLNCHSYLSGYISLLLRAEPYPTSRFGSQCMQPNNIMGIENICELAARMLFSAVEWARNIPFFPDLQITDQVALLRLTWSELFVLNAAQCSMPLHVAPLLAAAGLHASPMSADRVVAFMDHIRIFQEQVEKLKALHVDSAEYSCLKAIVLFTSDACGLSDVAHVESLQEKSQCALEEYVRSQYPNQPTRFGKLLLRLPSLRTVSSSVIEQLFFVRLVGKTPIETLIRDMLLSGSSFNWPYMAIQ
NCOA2 inhibitor – human SRC2 (NCOA2) inhibition. HEK293 GAL4-SRC2 luciferase reporter, luminescence. 370,000 compounds, 0.17% hits. inhibition, % at 9 µM;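 active = inhibition above the mean inhibition of all tested compounds plus 3 SD, set per campaign, cut at about 52% in these data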
SRC3 inh – inhibits human SRC3 coactivator. Q9Y6Q9. AID 588352. HEK293 GAL4-SRC3 luciferase reporter, luminescence. inhibition, % at 3.6 µM. 360,000 compounds, 0.17% hits;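 active = inhibition above a per-campaign cutoff, the mean of all compounds plus 3 SD, cut at about 60% in these data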;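 note: higher means less SRC3-driven luciferase light from the GAL4 reporter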
NCOA1 inh – inhibitors of human steroid receptor coactivator 1 (SRC1); Q15788; inhibition, % at 3.6 µM; 360,000 compounds, 0.12% hits; AID 588354; HEK293 GAL4-SRC1 luciferase reporter, luminescence;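 active = inhibition above the campaign mean plus 3 SD, with each screening campaign given its own cutoff, cut at about 60% in these data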
Gal4-VP16 ctr – VP16 inhibition counter-screen for COUP-TFII; shares compounds with COUP-TFII inh; HEK293 Gal4-VP16 luciferase reporter, luminescence; inhibition, % at 8.5 µM; 2,500 compounds, 25% hits; in the data active = inhibition above about 13%
COUP-TFII conf – confirmation of human COUP-TFII (NR2F2) inhibitors; inhibition, % at 8.5 µM; shares compounds with COUP-TFII inh; 2,500 compounds, 45% hits; HEK293 NGFI-A luciferase reporter, luminescence;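 active = mean inhibition over three repeats above a set limit taken from the earlier primary screen, cut at about 38% in these data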
Numbers stand for hits; i = inactive; nt = no result given.

SMILES | LRH-1 inv ag | GalR3 antag | COUP-TFII inh | NCOA2 inhibitor | SRC3 inh | NCOA1 inh | Gal4-VP16 ctr | COUP-TFII conf
NC(=O)c1ccsc1NC(=O)COC(=O)Cc1c[nH]c2ccccc12 | i | i | i | i | i | i | nt | nt
Cc1cccc(-c2cc(NC=O)c3ncc(-c4cccc(C(=O)N(C)C)c4)n3c2)c1 | i | i | i | i | i | i | nt | nt
CC1(C(=O)Nc2cccc(C#N)c2)CCN1C(=O)Cc1ccc(-c2ccccc2)cc1 (stereo not drawn) | i | i | 52 | i | i | i | i | i
Cc1ccccc1OCC1CNC(=O)O1 (stereo not drawn) | i | i | i | i | i | i | nt | nt
COc1ccc(OC)c(NC(=O)c2cc(-c3cc(C)c(C)cc3O)n[nH]2)c1 | i | i | i | i | i | i | nt | nt
COC(=O)c1c(-c2ccc(C)cc2)csc1NC(=O)Cc1ccc(OC)c(OC)c1 | i | i | i | i | i | i | nt | nt
O=C(Nc1cccc(S(=O)(=O)N2CCCCC2)c1)c1ccc(Cl)nc1 | i | i | i | i | i | i | nt | nt
CCN1CCN(C(=O)c2cccc(OC3CCN(S(=O)(=O)N(C)C)CC3)c2)CC1 | i | i | i | i | i | i | nt | nt
Cc1cc(C(=O)COC(=O)c2ccco2)c(C)n1Cc1ccco1 | i | i | 58 | i | i | i | i | i
Cc1cc(C)c(S(=O)(=O)N2CCN(C(=O)c3c(C)nn(-c4ccccc4)c3Cl)CC2)c(C)c1 | i | i | i | i | i | i | nt | nt
COCCNC(=O)C1(C)CCN(C(=O)c2cc(-c3ccccc3)cs2)C1 (stereo not drawn) | i | i | i | i | i | i | nt | nt
CN(C(=O)COc1ccccc1C(=O)NCCOc1ccccc1)c1ccccc1 | i | i | 56 | i | 77 | i | i | i
COc1ccc(/C=C/C(=O)Nc2ccccc2C)cc1S(=O)(=O)N1CCOCC1 | i | i | 48 | i | i | i | i | i
O=C(NCc1ccccc1Cl)NC(=O)c1ccccc1 | i | i | i | i | i | i | nt | nt
CCc1ccc(NC(=O)c2ccc(F)c(S(=O)(=O)NCC3COc4ccccc4O3)c2)cc1 (stereo not drawn) | i | i | 38.4 | i | i | i | i | i
CC(=O)c1cn(CC(=O)Nc2c(C)cccc2C)c2ccccc12 | i | i | i | i | i | i | nt | nt
COCCN(C(=O)CCC(=O)Nc1nccs1)C(C(=O)NC(C)(C)C)c1ccc(C)cc1 (stereo not drawn) | i | i | 60 | 76 | i | i | i | i
CCN(CC)S(=O)(=O)c1ccc(Oc2ccc(S(=O)(=O)N(CC)CC)cc2)cc1 | i | i | 38 | i | i | i | i | i
CSC1SCC2C(=O)N(C)C(C(C)C)C(=O)OCC(NC(=O)c3cnc4ccccc4n3)C(=O)NC(C)C(=O)N(C)C1C(=O)N(C)C(C(C)C)C(=O)OCC(NC(=O)c1cnc3ccccc3n1)C(=O)NC(C)C(=O)N2C (stereo not drawn) | 96 | i | 51 | 66 | 86 | 85 | 29 | 38
O=C(Nc1ccc(N2CCOCC2)nc1)c1ccc(C(F)(F)F)cc1 | i | i | 49 | i | i | i | i | i
O=NN(CCc1ccncc1)c1ccc(OCc2ccccc2)cc1 | i | i | 50.8 | i | i | i | i | 44.9
C=CCn1c(C)c(/C=C/c2cc[n+](C)cc2)c2ccccc21 | i | i | 56 | i | i | i | i | i
COc1ccc(NS(=O)(=O)c2ccc(-c3coc(C)n3)cc2)cc1 | i | i | i | i | i | i | nt | nt
Cc1ccc2nc(-c3ccccc3)cn2c1 | i | i | 52.8 | 67.3 | i | i | i | i
CCn1c2c(c(=N)c3c1CCC3)CCCC2 | i | i | i | i | i | i | nt | nt
SMILES | LRH-1 inv ag | GalR3 antag | COUP-TFII inh | NCOA2 inhibitor | SRC3 inh | NCOA1 inh | Gal4-VP16 ctr | COUP-TFII conf
CC(C)(C)c1ccc(OCCC(=O)Nc2cccc(S(=O)(=O)NC3=NCCCCC3)c2)cc1 | i | i | 40 | i | i | i | i | i
Nc1ccc(OC(=O)Nc2ccc(O)cc2)cc1 | i | i | 44 | 77 | i | i | 36 | i
COc1ccc(S(=O)(=O)NC(N)=NCCc2ccc(OC)c(OC)c2)cc1 | nt | i | i | i | nt | nt | nt | nt
CN=c1scc(-c2cccs2)n1/N=C/c1ccccc1O | 98 | i | 94 | 88 | 93 | 92 | 88 | 108
Cc1ccc(C(=O)Nc2nc3ccccc3[nH]2)cc1 | i | i | 49 | i | i | i | i | i
COc1cc(/C=N/n2c(-c3ccc4c(c3)NC(=O)CO4)csc2=Nc2cccc(C)c2)ccc1O | i | i | i | i | i | i | nt | nt
CN(C)S(=O)(=O)c1cccc(NC(=O)c2cccc(S(=O)(=O)N3CCc4ccccc43)c2)c1 | i | i | 42 | i | i | i | i | i
COc1ccc(S(=O)(=O)N2CCN(CCOc3ccc(Br)cc3)CC2)cc1OC | i | i | 60 | i | i | i | i | i
O=C(NNC(=O)c1cccc(S(=O)(=O)N2CCc3ccccc32)c1)c1ccccc1 | i | i | 41 | i | i | i | i | i
COC(=O)CCCNC(=O)CCc1nnc(-c2ccc(-c3ccccc3)cc2)o1 | i | i | 52.4 | 56.7 | i | i | i | i
O=C(Cn1c2ccc(F)cc2c2nc3n(c(=O)c21)CCS3)Nc1ccccc1C(F)(F)F | i | i | i | i | i | i | nt | nt
Cc1cc(C)c(C)c(S(=O)(=O)N2CCN(c3ncnc4ccccc34)CC2)c1C | i | i | i | i | i | i | nt | nt
COc1cccc(CN(C)C(=O)c2cc(COc3ccc(-n4cncn4)cc3)on2)c1 | i | i | 38.5 | i | i | i | i | i
O=C(c1ccc(S(=O)(=O)NCc2ccco2)cc1)N1CCN(Cc2ccccc2)CC1 | i | i | i | i | i | i | nt | nt
N=c1c2c(n(Cc3ccc(Cl)cc3)c3c1CCC3)CCC2 | 92 | i | 67 | i | 70 | i | i | 46
Cc1ccc(S(=O)(=O)Nc2ccccc2F)cc1C(=O)NNC(=O)c1csc(N2CCOCC2)n1 | i | i | i | i | i | i | nt | nt
Cc1c(C(=O)NCCc2ccccc2)oc2ccc(S(=O)(=O)N3CCOCC3)cc12 | i | i | i | i | i | i | nt | nt
CCOc1ccc2[nH]c(=O)c(CN(CCN3CCCC3)C(=S)Nc3ccccc3OC)cc2c1 | i | i | i | i | i | i | nt | nt
N=c1c2c(n(Cc3ccccc3)c3c1CCC3)CCC2 | i | i | 41 | i | i | i | i | i
Cc1ccc[n+](CC(=O)/C=C2\N(C)c3ccccc3C2(C)C)c1 | i | i | 42 | i | i | i | i | i
O=[N+]([O-])c1ccc(Cl)c(C2Nc3cccc4cccc(c34)N2)c1 | i | i | 41.3 | i | i | i | i | i
COc1ccc(CNC(=O)c2cccc3c(-c4cnn(C)c4)coc23)cc1OC | i | i | 62.2 | i | i | i | i | 39.9
O=C(Nc1ccc(S(=O)(=O)N2CCCC2)cc1)c1ccc2c(=O)n3c(nc2c1)CCCCC3 | i | i | i | i | i | i | nt | nt
O=C(COC(=O)CC1c2ccccc2CCN1S(=O)(=O)c1ccccc1)Nc1ccccc1 (stereo not drawn) | i | i | i | i | i | i | nt | nt
Cc1nc2c(-c3ccc(F)cc3)cnn2c(N)c1-c1ccc(F)cc1 | i | i | 47.2 | i | i | i | i | i
